Laboratory results reported in PMC7826789 (International Journal of Molecular Sciences, 2021).

Each molecule was assayed on MAP2K5.
For `COc1cc2ncn(-c3cc(OCC4CCCO4)c(C(N)=O)s3)c2cc1OC` (stereo not shown) [GSK204607], the Kinases covered was “MAP2K5”. `COc1cc2nccc(Nc3ccc(OCc4ccc(NC(C)=O)cc4)cc3)c2cc1OC` [GW440135] was tested, and the Kinases covered was “MAP2K5”. `Cc1ccc(C(=O)Nc2ccc(Nc3ccnc4cc(-c5ccccn5)ccc34)cc2O)cc1` [GW440146] was tested, and the Kinases covered was “MAP2K5”. In the case of `COc1cc(Nc2nccc(N3CCC(NC(=O)Nc4cc(C)ccc4C)C3)n2)cc(OC)c1OC` (stereo not shown) [GSK1379762], the Kinases covered is reported as “MAP2K5”.

These molecules were tested on MAPK10.
With `Nc1nccc(-c2c(-c3ccc(F)cc3)ncn2C2CCN(Cc3ccccc3)CC2)n1` [SB-219980] the Kinases covered was “MAPK10”. `COC(=O)c1c(-c2ccccc2)c2cc(Br)ccc2c(=O)n1Cc1ccc(S(C)(=O)=O)cc1` [TPKI-100] was tested, and the Kinases covered was “MAPK10”. `CCc1nc(-c2cccc(C)c2)c(-c2ccncc2)s1` [TPKI-106] was tested, and the Kinases covered was “MAPK10”. `O=C(O)/C=C/C(=O)O.OCCCNc1nccc(-c2c(-c3ccc(F)cc3)nn3cc(C(F)(F)F)ccc23)n1` [GW569293E] was tested, and the Kinases covered was “MAPK10”. For `CCC(=O)c1c(-c2ccccc2)c2cc(Cl)ccc2c(=O)n1Cc1cc(S(C)(=O)=O)n(CC(N)=O)n1` [TPKI-105], the Kinases covered was “MAPK10”. For `Fc1ccc(-c2nn3ccccc3c2-c2ccncc2)cc1` [GW434756X], the Kinases covered was “MAPK10”.
